Tau fibril FP: qHTS for Inhibitors of Tau Fibril Formation, Fluorescence Polarization; hit rate 0.39% among 280,000; K18 P301L tau heparin fibrillization, Alexa594 FP, 6 h; Microtubule-associated protein tau (Homo sapiens), P10636; AID 1468, 2008; Potency, µM (doses to about 57.7 µM), for the others: at the highest dose activity, negative = inhibition, actives largely listed as inhibitors; note: potency is the fitted concentration of half-maximal effect; nearly all actives have a fitted effect of over 55% in size
Target sequence (P10636 561-689 P618L limits assumed): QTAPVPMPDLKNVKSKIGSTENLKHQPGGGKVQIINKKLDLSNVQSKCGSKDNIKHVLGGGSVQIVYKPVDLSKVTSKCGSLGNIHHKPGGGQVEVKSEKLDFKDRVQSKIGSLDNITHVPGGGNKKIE
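Recombinant K18 P301L […], labeled with Alexa 594 at 0.24 uM over 15 uM unlabeled; heparin inducer 20 uM final; 37 C, 6 hr; FP endpoint.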
Tau fluor counter: Counterscreen qHTS for Inhibitors of Tau Fibril Formation, Fluorescence Polarization; Potency, µM (top dose mostly 57.7 µM), without a hit: at the highest dose activity change, negative = decrease; tau K18 P301L Alexa594 fluorescence, heparin fibrillization; hit rate 0.93% among 280,000; note: potency is the fitted concentration of half-maximal effect; nearly all actives have a fitted effect of over 55% in size
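Human tau K18 P301L (15 uM unlabeled, 0.24 uM Alexa 594-labeled) in 100 mM sodium acetate pH 7 with 20 uM heparin, 6 hr at 37 C. ThT 30 uM added, 1 hr ambient; Alexa 594 FP and total fluorescence read at 555/632 nm.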
NPSR antag: qHTS Assay for Antagonists of the Neuropeptide S Receptor: cAMP Signal Transduction | hit rate 1% among 220,000 | Q6W5P4 | CHO-NPSR cells, cAMP TR-FRET, antagonist mode | Potency, µM (top dose mostly 38.3 µM), without a hit: top-dose activity change, negative = inhibition, actives largely listed as inhibitors | AID 1461, 2008; note: potency is the fitted concentration of half-maximal effect; nearly all actives have a fitted effect of over 50% in size
PNC inhibitor: High Content Assay for Compounds that inhibit the Assembly of the Perinucleolar Compartment | AID 2417, 2010 | PC3M PTB-GFP, PNC prevalence imaging, 16 h; stronger effect = lower value | hit rate 3.1% among 140,000 | activity change (PNC), negative = inhibition, % at 10 µM;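 active = readout at or below -70, meaning at least 70% loss of cells showing the perinucleolar compartment, a nuclear body marking cancer cells; inconclusive = readout between -30 and a set limit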;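 note: plate controls were DMSO wells for no effect and camptothecin positive control wells for full effect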
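Read-out is percentage of cells bearing a perinucleolar compartment, from automated 20x imaging of fixed, Hoechst-stained PC3M PTB-GFP cells. Cells were seeded 4 h, then exposed 16 h to compound (23 nl of library stock) in duplicate plates.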
Tau ThT inhib: qHTS for Inhibitors of Tau Fibril Formation, Thioflavin T Binding; Microtubule-associated protein tau (Homo sapiens), P10636; recombinant tau K18 P301L (four-repeat tau fragment), heparin-induced fibrillization, ThT fluorescence; Potency, µM (titrated, usually from 57.4 µM), for inactives: top-dose activity, negative = inhibition, hits mostly inhibitors; hit rate 2.1% among 270,000; AID 1460, 2008; note: potency is the fitted concentration of half-maximal effect; nearly all actives have a fitted effect of over 55% in size
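Tau K18 P301L fragment (15 uM unlabeled plus 0.24 uM Alexa 594-labeled) in 100 mM sodium acetate pH 7 with compound, fibrillization induced by 20 uM heparin for 6 hr at 37 C. Thioflavin T (30 uM) added, fluorescence read after 1 hr (ex 450, em 510 nm).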
JMJD2E inh: qHTS Assay for Inhibitors of Human Jumonji Domain Containing 2E (JMJD2E); Potency, µM (series often up to 57.1 µM), for the others: at the top dose activity change, negative = inhibition, actives largely listed as inhibitors; Lysine-specific demethylase 4E (Homo sapiens), B2RXH2; AID 2147, 2009; JMJD2E catalytic domain, FDH-coupled NADH fluorescence (FDH is formaldehyde dehydrogenase); hit rate 1.6% among 230,000; active = well fitted inhibition curve with a large enough effect, not every such curve was filed as active; inconclusive = small, poorly fitted or top-dose-only effect, or another doubt; inactive = no such curve, though single readings can be large or run the other way;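 note: potency is the fitted concentration of half-maximal effect; 0% = wells with enzyme and -100% = buffer wells without enzyme; nearly all actives have a fitted effect of over 50% in size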
Target sequence (B2RXH2 1-337 limits assumed): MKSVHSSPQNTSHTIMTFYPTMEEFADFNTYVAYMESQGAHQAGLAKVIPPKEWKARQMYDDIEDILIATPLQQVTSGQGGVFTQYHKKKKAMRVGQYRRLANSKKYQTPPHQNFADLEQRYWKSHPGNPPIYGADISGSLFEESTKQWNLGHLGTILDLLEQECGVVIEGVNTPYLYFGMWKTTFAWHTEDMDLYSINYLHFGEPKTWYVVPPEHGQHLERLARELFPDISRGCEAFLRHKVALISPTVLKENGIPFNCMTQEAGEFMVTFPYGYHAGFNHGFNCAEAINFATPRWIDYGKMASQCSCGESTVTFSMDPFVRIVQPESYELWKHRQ
* hit, by the source's call; [ ] = remark or other dose. Most compounds without a hit are left out; they make up all but 5.1% or so of the library. Unless noted, calls come from the whole dose curve; as a rule, active = well fitted curve in the direction sought with a large enough effect; inconclusive = small, poorly fitted or top-dose-only effect, or another doubt; inactive = no such curve, though single readings can be large; an effect the other way counts as inactive or inconclusive. Unless noted, % is set by controls: 0 for no effect and ±100 for the full control effect.

`Cc1ccc(OCc2nnc(SCC(=O)N3CCOCC3)n2C)cc1` gave Tau fibril FP 6%, Tau fluor counter 5%, NPSR antag -6%[46.1 µM], PNC inhibitor -107*, Tau ThT inhib 7% and JMJD2E inh -2%.
`Cc1ccc(CCNC(=O)c2ccc(CSc3nc4ccncc4n3Cc3ccc(F)cc3)cc2)cc1` gave Tau fibril FP 3%, Tau fluor counter -29% and Tau ThT inhib 0%.
Screening CCOC(=O)c1oc2ccccc2c1CN1CCN(c2ccccc2)CC1 returned Tau fibril FP 2%, Tau fluor counter -17%, NPSR antag inconclusive, PNC inhibitor inconclusive, Tau ThT inhib inconclusive and JMJD2E inh -8%.
`Cc1c(Nc2scc(-c3ccccc3)[n+]2-c2ccccc2)c(=O)n(-c2ccccc2)n1C` gave Tau fibril FP 4%, Tau fluor counter -5%, NPSR antag -33%, Tau ThT inhib inconclusive and JMJD2E inh -24%.
For CCN(CC)c1ccc(/C=N/N2CCN(c3ccccn3)CC2)cc1 the results were Tau fibril FP 0%, Tau fluor counter inconclusive, NPSR antag -13%, Tau ThT inhib 1.3µM* and JMJD2E inh -3%.
`CC(C)C(C)(C#N)NC(=O)CSc1nc2scc(-c3ccco3)c2c(=O)n1-c1ccccc1` (stereo unspecified) gave Tau fibril FP 7.9µM*, Tau fluor counter -18%, NPSR antag -11%[46.1 µM], PNC inhibitor -14, Tau ThT inhib 10µM* and JMJD2E inh inconclusive.
Screening COc1cc2c(cc1OC)-c1n[nH]c(=S)n1C(C)(C)C2 returned Tau fibril FP -3%, Tau fluor counter 5%, NPSR antag 12%, Tau ThT inhib 1% and JMJD2E inh inconclusive.
CC(=O)NCCNC(=O)CCCc1nnc2n(C)c(=O)c3sccc3n12 was read as Tau fibril FP -10%, Tau fluor counter -11% and Tau ThT inhib -7%.
`CN1C[C@@H]2C(c3ccc(Cl)nc3)C3(c4ccccc4)CC2(C3)[C@H]1c1ccccc1` (stereo partly specified) gave Tau fibril FP -1%, Tau fluor counter -5%, NPSR antag 4µM*, Tau ThT inhib -9% and JMJD2E inh 10%.
C=C1c2cccc(OC)c2O[C@H](C(=O)OCC)[C@@H]1CCC(C)C was read as Tau fibril FP -3%[81.3 µM], Tau fluor counter -15%[81.3 µM] and Tau ThT inhib -16%[81.4 µM].
For Cc1ccc(NC(=O)C2C3/C=C\CCCCC32)cc1 (stereo unspecified) the results were Tau fibril FP 4%, Tau fluor counter -1%, NPSR antag -7%, PNC inhibitor -81*, Tau ThT inhib 2% and JMJD2E inh 5%.
`O=c1cc(N2CCN(c3ccc(F)cc3)CC2)[nH]c(=O)n1-c1cccc(Br)c1` gave Tau fibril FP -7%, Tau fluor counter -5% and Tau ThT inhib -3%.
For Cn1ncc2c(Nc3cc(C(F)(F)F)ccc3Cl)ncnc21 the results were Tau fibril FP 0%, Tau fluor counter -2% and Tau ThT inhib 4%.
Screening Cc1nn(CC(C)C)c(=S)[nH]c1=O returned Tau fibril FP 2%, Tau fluor counter 4%, NPSR antag -5%[46.1 µM], PNC inhibitor -83*, Tau ThT inhib -2% and JMJD2E inh -1%.
Screening O=C(c1cccn1-c1nnc(N2CCCC2)s1)N1CCN(c2ccc(Cl)cc2)CC1 returned Tau fibril FP 4%, Tau fluor counter -9% and Tau ThT inhib -11%.

Bioassay records from PubChem.
